Inconclusive results are not listed. Some of the results follow. A call without a number means that no potency is given here. Activity calls are given as the source filed them. Unless noted, calls follow the shape of the dose curve; as a rule, active = well fitted curve in the direction sought with a large enough effect; inconclusive = small, poorly fitted or top-dose-only effect, or another doubt; inactive = no such curve, though single readings can be large; an effect the other way counts as inactive or inconclusive.
Experiments:
[1] = molecular target: Ferritin light chain (Equus caballus) (UniProt P02791); assay: qHTS Validation Assay for Identification of Novel General Anesthetics (AID 2323); settings: horse apoferritin, anesthetic-site fluorescent probe displacement; series mostly up to 76.9 µM
Ferritin light chain (Equus caballus), sequence (P02791 2-175 limits assumed): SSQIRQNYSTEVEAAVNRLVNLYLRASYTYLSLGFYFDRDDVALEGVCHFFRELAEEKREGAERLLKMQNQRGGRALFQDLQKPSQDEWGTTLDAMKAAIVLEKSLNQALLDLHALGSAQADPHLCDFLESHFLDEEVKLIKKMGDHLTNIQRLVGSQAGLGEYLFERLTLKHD
Method in brief: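 Competitive displacement of the profluorescent anesthetic 1-AMA (50% saturated, PBS) from 10 uM apoferritin, 10 min, room temperature. Activity is normalized 380/535 nm fluorescence; concentration-response fitted with a four-parameter Hill equation.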

[2] = molecular target: ATP-dependent DNA helicase Q1 (Homo sapiens) (UniProt P46063); assay: qHTS Validation Assay for Inhibitors of RecQ-Like Dna Helicase 1 (RECQ1) (AID 2353); settings: recombinant RECQ1 helicase DNA unwinding assay; series mostly up to 25.6 µM
ATP-dependent DNA helicase Q1 (Homo sapiens), sequence (P46063 whole entry, looked up): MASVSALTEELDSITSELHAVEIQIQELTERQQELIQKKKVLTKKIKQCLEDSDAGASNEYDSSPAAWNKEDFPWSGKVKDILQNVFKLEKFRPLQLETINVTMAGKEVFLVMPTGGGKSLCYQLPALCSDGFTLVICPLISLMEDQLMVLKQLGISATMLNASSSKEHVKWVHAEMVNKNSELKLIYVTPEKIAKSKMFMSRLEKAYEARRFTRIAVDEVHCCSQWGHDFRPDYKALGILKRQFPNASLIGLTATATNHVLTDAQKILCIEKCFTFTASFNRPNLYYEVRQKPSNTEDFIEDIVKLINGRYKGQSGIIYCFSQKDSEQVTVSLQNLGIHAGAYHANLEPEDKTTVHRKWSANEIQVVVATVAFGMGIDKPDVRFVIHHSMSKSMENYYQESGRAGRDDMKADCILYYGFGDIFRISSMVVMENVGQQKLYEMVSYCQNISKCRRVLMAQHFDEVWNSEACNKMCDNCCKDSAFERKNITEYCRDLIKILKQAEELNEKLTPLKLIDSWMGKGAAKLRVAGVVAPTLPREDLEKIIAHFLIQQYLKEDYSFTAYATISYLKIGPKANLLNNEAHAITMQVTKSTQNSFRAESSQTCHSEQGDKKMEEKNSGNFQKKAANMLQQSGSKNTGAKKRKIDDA
Method in brief: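 50 nM RECQ1T1 preincubated 15 min with compound in Tris pH 8.0 buffer with MgCl2, DTT, Tween-20 and 2.5 ug/ml poly(dI-dC); started with 200 nM TAMRA/BHQ-2 forked duplex and 2 mM ATP. Unwinding read as fluorescence (525/598 nm), two reads 2 h apart.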

[3] = molecular target: RecQ-like DNA helicase BLM (Homo sapiens) (UniProt P54132); assay: qHTS Validation Assay for Inhibitors of Bloom's syndrome helicase (BLM) (AID 2364); settings: BLM helicase DNA unwinding, fluorescence, in vitro; series mostly up to 57.1 µM
RecQ-like DNA helicase BLM (Homo sapiens), sequence (P54132 whole entry, looked up): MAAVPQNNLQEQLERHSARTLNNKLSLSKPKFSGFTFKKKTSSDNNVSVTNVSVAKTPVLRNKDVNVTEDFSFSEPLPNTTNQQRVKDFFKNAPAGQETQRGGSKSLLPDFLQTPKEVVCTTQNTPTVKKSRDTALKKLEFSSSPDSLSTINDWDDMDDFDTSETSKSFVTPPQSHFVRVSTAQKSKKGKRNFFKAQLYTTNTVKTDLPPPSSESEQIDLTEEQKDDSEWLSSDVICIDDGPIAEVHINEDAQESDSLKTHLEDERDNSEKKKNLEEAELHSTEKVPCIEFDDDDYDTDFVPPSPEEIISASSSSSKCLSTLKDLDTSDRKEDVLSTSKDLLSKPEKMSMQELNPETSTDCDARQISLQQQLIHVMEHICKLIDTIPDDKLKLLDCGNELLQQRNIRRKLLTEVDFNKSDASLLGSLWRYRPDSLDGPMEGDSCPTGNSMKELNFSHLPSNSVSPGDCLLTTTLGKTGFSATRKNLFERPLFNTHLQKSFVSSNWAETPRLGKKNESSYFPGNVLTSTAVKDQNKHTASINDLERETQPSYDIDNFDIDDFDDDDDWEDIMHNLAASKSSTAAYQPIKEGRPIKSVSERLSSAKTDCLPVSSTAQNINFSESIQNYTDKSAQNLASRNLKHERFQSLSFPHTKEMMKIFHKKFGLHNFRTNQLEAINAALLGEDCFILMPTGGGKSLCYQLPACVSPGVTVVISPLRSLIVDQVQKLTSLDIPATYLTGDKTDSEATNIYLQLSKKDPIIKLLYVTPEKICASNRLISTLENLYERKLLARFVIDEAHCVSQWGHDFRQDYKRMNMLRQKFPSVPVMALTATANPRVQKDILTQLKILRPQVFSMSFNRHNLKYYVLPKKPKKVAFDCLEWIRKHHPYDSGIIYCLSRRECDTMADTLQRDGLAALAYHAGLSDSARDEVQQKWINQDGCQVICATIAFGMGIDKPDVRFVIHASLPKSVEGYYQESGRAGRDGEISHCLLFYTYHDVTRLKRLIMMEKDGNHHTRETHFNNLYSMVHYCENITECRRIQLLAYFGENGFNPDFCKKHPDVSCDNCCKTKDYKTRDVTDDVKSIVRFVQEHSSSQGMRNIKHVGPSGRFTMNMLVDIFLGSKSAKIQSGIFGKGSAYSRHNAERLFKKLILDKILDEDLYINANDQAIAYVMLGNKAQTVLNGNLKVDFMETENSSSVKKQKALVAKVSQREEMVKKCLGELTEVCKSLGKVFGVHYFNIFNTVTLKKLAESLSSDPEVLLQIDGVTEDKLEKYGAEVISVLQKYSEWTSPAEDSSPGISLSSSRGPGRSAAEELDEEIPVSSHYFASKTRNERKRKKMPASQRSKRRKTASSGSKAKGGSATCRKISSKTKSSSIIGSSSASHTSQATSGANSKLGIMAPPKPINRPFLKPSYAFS
Method in brief: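 Forked 20-bp duplex substrate (200 nM, TAMRA/BHQ-2) plus 2 mM ATP added after 15 min compound preincubation with 50 nM enzyme, pH 8.0, poly(dI-dC) 2.5 ug/ml. Strand separation followed by fluorescence (525/598 nm) over 2 h, normalized to enzyme-free and DMSO controls.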

[4] = Cytometric Cell-Based qHTS for Inhibitors of the mTORC1 Signaling Pathway in MEF (Tsc2-/-, p53-/-) Cells (AID 2660); settings: mTORC1 pathway cytometry; series mostly up to 38.3 µM;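 also: Tsc2 and p53 null MEFs carrying empty vector with compound for 24 h; percent of cells above a phospho-rpS6 to PI ratio cutoff in each well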
Method in brief: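 Percent of cells positive for normalized phospho-S6 staining is reported, with the cutoff set from rapamycin (7.5 nM) versus DMSO wells. Tsc2-/-, p53-/- MEFs received compound for 24 hrs.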

[5] = High Content Imaging Cell-Based qHTS for Inhibitors of the mTORC1 Signaling Pathway in MEF (Tsc2-/-, p53-/-) Cells (AID 2666); settings: at 38.3 µM (top of the series);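 also: percent of cells scored positive for phospho-rpS6 Ser235/236 immunostaining by imaging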
Method in brief: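 Cells were plated, dosed with compound after 24 hrs, and incubated another 24 hrs at 37 degree Celsius. Fixed cells were immunostained for phospho-rpS6 Ser235/236 and counterstained, and the normalized signal was scored as % active cells against rapamycin and DMSO controls.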

[6] = High Content Imaging Cell-Based qHTS for Inhibitors of the mTORC1 Signaling Pathway in MEF Cells (AID 2667); settings: series mostly up to 38.3 µM;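 also: Tsc2-/- p53-/- MEFs stably re-expressing wild-type Tsc2 exposed 24 h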
Method in brief: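 Immunofluorescence for rpS6 phosphorylation in MEFs of Tsc2-/-, p53-/- background rescued with WT Tsc2. Compound exposure lasted 24 hrs. Inhibition was scored against rapamycin-treated control wells.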

[7] = Cytometry Cell-Based qHTS for Inhibitors of the mTORC1 Signaling Pathway in MEF cells (AID 2668); settings: mTORC1 pathway readout; series mostly up to 38.3 µM;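 also: Tsc2-/- p53-/- mouse embryonic fibroblasts stably re-expressing wild-type Tsc2; percent cells positive for phospho-rpS6 Ser235/236 relative to propidium iodide stain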
Method in brief: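 Phospho-rpS6 (Ser235/236) immunofluorescence over PI signal, scored as % positive cells using thresholds from 7.5 nM rapamycin and DMSO wells, after 24 h compound exposure of WT-Tsc2-rescued Tsc2-/-, p53-/- MEFs. PI cell count recorded for viability.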

[8] = Validation screen for small molecules that induce DNA re-replication in MCF 10A normal breast cells (AID 463097); settings: MCF 10A cells, DNA re-replication phenotype imaging; series mostly up to 46.1 µM; also: nearly all actives have a fitted effect of over 60% in size
Method in brief: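 Read-out is Hoechst total nuclear intensity by fluorescence scanning imager, flagging increased high-DNA-content nuclei. Compounds were incubated with MCF 10A cells for 48 hr (37 C, 5% CO2) before 40 min staining.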

[9] = molecular target: Ubiquitin carboxyl-terminal hydrolase 2 (Homo sapiens) (UniProt O75604); assay: qHTS Validation Assay for Inhibitors of Ubiquitin-specific Protease USP2a Using CHOP2 as the Reporter (AID 463106); settings: USP2a cleavage of CHOP2 reporter, enzymatic; series mostly up to 38.3 µM
Method in brief: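 10nM USP2 core + cpd, 30min RT; add 25nM Ub-CHOP2/25nM substrate; 60min RT; FI 485/531nm. Buffer Tris pH 8.0, CaCl2, BME, CHAPS. Norm. to NEM = 100% inhibition; time-zero read flags fluorescent artifacts.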

[10] = molecular target: DNA polymerase III PolC-type (Bacillus subtilis (strain 168)) (UniProt P13267); assay: qHTS Validation Assay for the Inhibitors of DNA Replication in Gram-Positive Bacteria (AID 485295); settings: Gram-positive bacterial DNA replication assay; series mostly up to 57.1 µM;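 also: reconstituted holoenzyme with PolC plus beta clamp SSB and primase; PicoGreen fluorescence of double-stranded DNA made on primed circular M13 template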
DNA polymerase III PolC-type (Bacillus subtilis (strain 168)), sequence (P13267 whole entry, looked up): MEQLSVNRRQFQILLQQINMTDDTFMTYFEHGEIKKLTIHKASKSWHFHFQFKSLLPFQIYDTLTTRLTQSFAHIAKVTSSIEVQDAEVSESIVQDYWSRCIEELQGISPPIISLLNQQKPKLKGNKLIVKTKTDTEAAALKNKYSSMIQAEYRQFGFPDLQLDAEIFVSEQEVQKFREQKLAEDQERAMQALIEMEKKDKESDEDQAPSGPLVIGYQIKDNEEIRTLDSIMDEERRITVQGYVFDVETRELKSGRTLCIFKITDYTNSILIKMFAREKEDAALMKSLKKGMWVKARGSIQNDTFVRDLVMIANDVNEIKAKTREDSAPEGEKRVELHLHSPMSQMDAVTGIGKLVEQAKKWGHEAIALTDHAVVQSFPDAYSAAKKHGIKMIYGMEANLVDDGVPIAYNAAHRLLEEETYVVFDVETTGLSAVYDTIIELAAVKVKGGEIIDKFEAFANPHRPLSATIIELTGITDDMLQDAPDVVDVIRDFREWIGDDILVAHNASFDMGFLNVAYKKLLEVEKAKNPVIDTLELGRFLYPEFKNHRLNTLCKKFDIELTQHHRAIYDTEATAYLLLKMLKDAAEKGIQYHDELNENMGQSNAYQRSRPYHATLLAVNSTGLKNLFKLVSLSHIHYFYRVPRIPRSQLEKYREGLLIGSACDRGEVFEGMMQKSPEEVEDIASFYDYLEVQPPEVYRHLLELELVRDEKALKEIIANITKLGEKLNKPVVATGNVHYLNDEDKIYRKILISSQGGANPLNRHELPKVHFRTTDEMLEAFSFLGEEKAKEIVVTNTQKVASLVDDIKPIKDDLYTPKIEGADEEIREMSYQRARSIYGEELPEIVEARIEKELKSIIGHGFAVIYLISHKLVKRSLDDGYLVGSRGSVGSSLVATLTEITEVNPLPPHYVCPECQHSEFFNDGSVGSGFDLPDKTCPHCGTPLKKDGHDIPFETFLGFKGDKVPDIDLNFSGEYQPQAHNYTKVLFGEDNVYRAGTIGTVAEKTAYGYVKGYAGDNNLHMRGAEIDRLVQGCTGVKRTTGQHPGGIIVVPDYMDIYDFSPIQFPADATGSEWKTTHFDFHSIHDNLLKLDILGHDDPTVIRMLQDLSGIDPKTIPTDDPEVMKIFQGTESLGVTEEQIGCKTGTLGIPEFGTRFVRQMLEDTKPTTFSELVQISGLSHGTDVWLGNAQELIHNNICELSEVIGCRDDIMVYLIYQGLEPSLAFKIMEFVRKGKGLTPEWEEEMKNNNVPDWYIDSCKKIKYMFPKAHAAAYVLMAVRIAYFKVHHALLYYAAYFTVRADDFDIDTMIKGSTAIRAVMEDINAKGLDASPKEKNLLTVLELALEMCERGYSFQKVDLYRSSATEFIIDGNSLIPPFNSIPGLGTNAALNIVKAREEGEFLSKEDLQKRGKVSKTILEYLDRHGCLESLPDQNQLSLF
Method in brief: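 Double-stranded DNA product detected by PicoGreen fluorescence after EDTA quench. Compound incubated with B. subtilis holoenzyme (PolC, beta subunit, SSB, primase) before substrate addition; primed replication of M13Gori with dNTPs and NTPs at room temperature; DMSO defines 0% inhibition.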

[11] = molecular target: Tumor susceptibility gene 101 protein (Homo sapiens) (UniProt Q99816); assay: qHTS Validation Assay for Iinhibitors of HIV-1 Budding by Blocking the Interaction of PTAP/TSG101 (AID 485342; calls by dose curve); settings: TSG101-PTAP binding, fluorescence polarization, 4-point titration; series mostly up to 115 µM
Method in brief: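 Fluorescence polarization of 50 nM FITC-PTAP peptide bound to 10 uM Tsg101 binding domain was read after 20 min room-temperature incubation with compounds, in 10 mM HEPES pH 7.5, 0.15 M NaCl, 0.01% Tween 20.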

[12] = molecular target: Beta-2 adrenergic receptor (Homo sapiens) (UniProt P07550); assay: qHTS validation assay of beta-arrestin-biased ligands of beta2-adrenergic receptor (AID 485366); settings: cell-based beta-arrestin recruitment to ADRB2, qHTS; series mostly up to 46.1 µM
Method in brief: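 Luminescence from a tTA-responsive luciferase, induced when recombinant beta-arrestin is recruited to recombinant beta2-AR, served as the agonism signal. Cells were exposed to compound for 18 hr at 37 degrees C; titrations spanned up to 46 microM.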

[13] = molecular target: ATP-dependent 6-phosphofructokinase (Trypanosoma brucei brucei) (UniProt O15648); assay: qHTS Validation Assay to Find Inhibitors of T. brucei phosphofructokinase (AID 485368); settings: T. brucei PFK enzyme assay, qHTS 7-point titration; at 57.5 µM (top of the series)
Method in brief: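 Activity was normalized between 1x (1.25 nM) PFK wells as no inhibition and enzyme-free wells as full inhibition, from luminescence after ADP-Glo detection of ADP made from 0.5 mM F6P and 0.1 mM ATP over 45 min.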

[14] = molecular target: Thioredoxin reductase 1, cytoplasmic (Rattus norvegicus) (UniProt O89049); assay: qHTS Assay for Substrates of Mammalian Selenoprotein Thioredoxin Reductase 1 (TrxR1) (AID 488772); settings: purified TrxR1, NADPH consumption substrate assay; series mostly up to 57.1 µM;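 also: NADPH fluorescence in the first read after selenite addition and not the 8 min delta; a drop in NADPH fluorescence below the no-compound background marks a TrxR1 substrate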
Thioredoxin reductase 1, cytoplasmic (Rattus norvegicus), sequence (O89049 whole entry, looked up): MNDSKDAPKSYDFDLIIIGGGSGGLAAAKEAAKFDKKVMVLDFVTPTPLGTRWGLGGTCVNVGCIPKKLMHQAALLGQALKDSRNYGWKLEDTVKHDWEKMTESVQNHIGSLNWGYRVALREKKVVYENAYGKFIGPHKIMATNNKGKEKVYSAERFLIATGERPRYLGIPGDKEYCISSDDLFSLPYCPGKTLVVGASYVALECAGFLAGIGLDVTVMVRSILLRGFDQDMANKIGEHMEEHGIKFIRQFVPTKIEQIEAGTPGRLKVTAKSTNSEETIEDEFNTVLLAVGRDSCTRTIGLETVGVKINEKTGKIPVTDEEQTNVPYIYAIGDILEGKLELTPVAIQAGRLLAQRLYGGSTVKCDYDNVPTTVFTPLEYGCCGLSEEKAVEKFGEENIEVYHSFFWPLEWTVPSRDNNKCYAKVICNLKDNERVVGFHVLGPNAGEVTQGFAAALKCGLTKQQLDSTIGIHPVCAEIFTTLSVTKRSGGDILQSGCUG
Method in brief: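 Quantitative HTS in Tris-HCl buffer at pH 7.5 with EDTA and Tween-20, using rat TrxR1, 400 uM NADPH and 400 uM selenite (final). A fall in initial NADPH fluorescence relative to background marked substrate behaviour.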

[15] = molecular target: Thioredoxin reductase 1, cytoplasmic (Rattus norvegicus) (UniProt O89049); assay: qHTS Assay for Inhibitors of Mammalian Selenoprotein Thioredoxin Reductase 1 (TrxR1) (AID 488773); settings: purified TrxR1 enzyme activity; series mostly up to 57.1 µM;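 also: drop in NADPH fluorescence over an 8 min run after selenite addition; nearly all actives have a fitted effect of over 40% in size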
Method in brief: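 Steps: enzyme (90 nM) plus NADPH (400 uM final), 5 min at ~22 deg C; compound added, 15 min; selenite (400 uM final) added; fluorescence followed for 8 min. Concentration-response curves derived from the normalized delta values.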

[16] = molecular target: Flap endonuclease 1 (Homo sapiens) (UniProt P39748); assay: qHTS Validation Assay for the Inhibitors of Human Flap endonuclease 1 (FEN1) (AID 488816); settings: FEN1 nuclease activity, fluorogenic DNA substrate; series mostly up to 57.1 µM
Flap endonuclease 1 (Homo sapiens), sequence (P39748 whole entry, looked up): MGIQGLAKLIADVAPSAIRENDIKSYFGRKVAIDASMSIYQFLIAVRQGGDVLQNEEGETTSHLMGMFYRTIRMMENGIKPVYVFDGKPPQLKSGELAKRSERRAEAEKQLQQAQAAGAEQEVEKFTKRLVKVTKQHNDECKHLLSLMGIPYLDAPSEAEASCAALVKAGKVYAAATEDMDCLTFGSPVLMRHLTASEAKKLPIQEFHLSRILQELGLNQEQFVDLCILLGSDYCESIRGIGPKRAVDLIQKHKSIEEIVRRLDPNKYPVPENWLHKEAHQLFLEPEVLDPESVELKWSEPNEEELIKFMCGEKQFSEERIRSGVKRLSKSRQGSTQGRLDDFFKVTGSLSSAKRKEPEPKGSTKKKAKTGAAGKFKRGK
Method in brief: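 Readings taken at 0 and 15 min after starting the reaction with 50 nM (final) substrate supplied the signal. Compounds had first sat with 10 nM FEN1 reagent for 15 min at room temperature. Values come from Hill-equation concentration-response fits.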

[17] = qHTS Assay for Identification of Small Molecule Inducers of Hypoxia Response (AID 2120; active = well fitted curve in the direction sought with a large enough effect in the signal ratio, with a control signal flat, not every such curve was filed as active; the % refers to the signal ratio); settings: hypoxia response reporter cells, beta-lactamase ratio readout; series mostly up to 104 µM
Method in brief: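 HRE-bla ME-180 cells in Opti-MEM with 0.5% dialyzed FBS, pre-plated 4-5 h, then compound titration for 17 h at 37 degrees Celsius. CCF4 loaded 2.5 h at room temperature; 460/530 nm ratio gave %Activity and AC50 for induction.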

[18] = molecular target: Endonuclease 4 (Escherichia coli (strain K12)) (UniProt P0A6C1); assay: Counterscreen for APE1 Inhibitors: qHTS Assay for Inhibitors of Endonuclease IV (AID 2565); settings: E. coli Endo IV, fluorogenic AP-site DNA cleavage; series mostly up to 57.1 µM
Method in brief: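 qHTS concentration-response format; LOPAC1280 tested under APE1-screen conditions. 2 nM enzyme, 15 min compound preincubation at RT, then 50 nM TAMRA/BHQ-2 abasic substrate; kinetic fluorescence read, three reads at 60 s intervals.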

[19] = molecular target: DNA repair nuclease/redox regulator APEX1 (Homo sapiens) (UniProt P27695); assay: Confirmation qHTS Assay for Inhibitors of the Human Apurinic/apyrimidinic Endonuclease 1 (APE1) (AID 2572); settings: purified APE1, fluorogenic abasic-site DNA cleavage; also: potency is read from the fitted curve at half-maximal effect; nearly all actives have a fitted effect of over 30% in size
DNA repair nuclease/redox regulator APEX1 (Homo sapiens), sequence (P27695 whole entry, looked up): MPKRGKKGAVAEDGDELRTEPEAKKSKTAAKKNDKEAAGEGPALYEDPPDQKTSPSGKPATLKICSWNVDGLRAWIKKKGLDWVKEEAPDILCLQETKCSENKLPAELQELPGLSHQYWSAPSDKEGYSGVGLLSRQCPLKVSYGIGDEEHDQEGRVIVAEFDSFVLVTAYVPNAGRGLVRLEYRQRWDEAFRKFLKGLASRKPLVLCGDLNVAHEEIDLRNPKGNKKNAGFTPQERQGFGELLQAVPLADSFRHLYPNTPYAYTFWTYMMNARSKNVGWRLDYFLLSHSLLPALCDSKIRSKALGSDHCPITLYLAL
Method in brief: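 Enzyme and test compound were incubated for 15 min at room temperature, after which a 50 nM (final) double-stranded abasic-site substrate bearing 5'-TAMRA and 3'-BHQ-2 was added. Incision was followed as fluorescence increase over three reads.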

[20] = molecular target: DNA repair nuclease/redox regulator APEX1 (Homo sapiens) (UniProt P27695); assay: qHTS FP-Based Assay for Inhibitors of the Human Apurinic/apyrimidinic Endonuclease 1 (APE1) (AID 2573); settings: APE1 binding to TAMRA-labelled double-stranded DNA, fluorescence polarization displacement; series mostly up to 57.1 µM
Description: The apurinic/apyrimidinic endonuclease APE1 is the primary mammalian enzyme responsible for the removal of abasic (or AP) sites in DNA and functions centrally in the base excision DNA repair (BER) pathway. […] Thus, targeting APE1 could improve the efficacy of current treatment paradigms by promoting selective sensitization or protection of diseased and normal cells, respectively.
In order to gain insight into the mode of action of confirmed APE1 inhibitors, we implemented a miniaturized fluorescence polarization assay designed to report on compounds which competitively displace ds-DNA substrate. The fluorescence polarization assay has been implemented in 384- and 1536-well format for binding of TAMRA-labeled double-stranded DNA probe not containing a quencher. The binding of protein to DNA is inhibited by ATA, a general inhibitor of APE1 activity.
See also related primary fluorogenic assay (AID 2517). […]
Three uL of enzyme were dispensed to 1536-well Greiner black solid bottom plates. […] The plates were immediately transferred into ViewLux High-throughput CCD imager (Perkin-Elmer) in order to measure the reaction progress in kinetic mode (three reads every 60 seconds) using 525 nm excitation and 598 nm emission fluorescence protocol. The fluorescence intensity difference between the third and the first time points was used to compute reaction progress.

With `CN1Cc2c(N)cccc2C(c2ccccc2)C1` (stereo not given) the outcome [1] was “inactive”, the outcome [2] was “inactive” and the outcome [3] was “inactive”. The outcome [4] was “inactive”, the outcome [5] was “inactive” and the outcome [6] was “inactive”. The outcome [7] was “inactive”, the outcome [8] was “inactive” and the outcome [9] was “inactive”. The outcome [10] was “inactive”, the outcome [11] was “inactive” and the outcome [12] was “inactive”. For the same compound, the outcome [13] was “inactive”, the outcome [14] was “inactive” and the outcome [15] was “inactive”. The outcome [16] was “inactive”.
In the case of `CCCCCCCC/C=C\CCCCCCCC(=O)O`, the outcome [17] was “inactive”.
With `IC(I)I` the outcome [17] was “inactive”.
With `CCOC(C)=O` the outcome [17] was “inactive”.
In the case of `Nc1ccn([C@H]2CS[C@@H](CO)O2)c(=O)n1`, the outcome [17] was “inactive”.
For `CC(O)CO` (stereo not given), the outcome [17] was “inactive”.
With `CC(C)=O` the outcome [17] was “inactive”.
For `CC1=C(/C=C/C(C)=C/C=C/C(C)=C/CO)C(C)(C)CCC1`, the outcome [17] was “inactive”.
For `Cc1ccccc1`, the outcome [17] was “inactive”.
In the case of `CCCCC/C=C\C/C=C\CCCCCCCC(=O)O`, the outcome [17] was “inactive”.
In the case of `CC1=C2[C@@H]([C@H](C)CC[C@H]2/C=C(\C)C(=O)O)[C@H](O)C1`, the outcome [17] was “inactive”.
For `CC[N+](C)(C)Cc1ccccc1Br`, the outcome [1] was “inactive”, the outcome [2] was “inactive” and the outcome [3] was “inactive”. For the same compound, the outcome [8] was “inactive”.
With `O=S(=O)(O)O` the outcome [17] was “inactive”.
For `Oc1cc(O)c2c(c1)OC(c1ccc(O)c(O)c1)C(O)C2` (stereo not given), the outcome [18] was “inactive”, the Potency [19] was 2510 nM (active) and the outcome [20] was “inactive”.
With `CCCCCCCC(=O)O` the outcome [17] was “inactive”.
